From PubChem
An excerpt weighted towards active compounds, which were near 3.6% of everything screened.
Epigenetic derep = derepresses silenced GFP reporter in murine cells | murine LDR cells, GFP reporter derepression, 30 h | Potency, µM (doses to about 53.9 µM), actives largely listed as activators | 280,000 compounds, 0.2% hits | AID 1865; further: nearly all actives have a fitted effect of over 60% in size
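GFP-positive cell count by laser-scanning cytometry (objects 20–120 um) after 30 h, 37 C compound exposure of murine LDR cells; reporter is CMV-GFP integrated at a silenced locus, inducible by HDAC or DNMT inhibitors.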
Sfp inh = blocks B. subtilis Sfp PPTase activity | Q9F4F7 | Biochemical Sfp PPTase activity, qHTS | Potency, µM, actives largely listed as inhibitors | 310,000 compounds, 3.5% hits;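 further: the enzyme is Sfp with the accession as filed and its product quenches rhodamine fluorescence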
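Sfp 15 nM + cpd, 15 min RT; start w/ rhodamine-CoA 5 uM, BHQ-2-YbbR 12.5 uM (final); 50 mM Hepes pH 7.6, 10 mM MgCl2, 0.01% NP-40, 0.01% BSA; read 525/598 nm at 0 and 30 min.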
KAT2A inh = blocks human GCN5L2 histone acetyltransferase; Q92830; GCN5L2 HAT assay, ThioGlo1 CoA-SH fluorescence; Potency, µM (doses to about 58.9 µM), most hits filed as inhibitors; 390,000 compounds, 0.21% hits; AID 504327
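Compounds, pin-transferred from DMSO stocks, meet 20nM GCN5L2 for 15 min before the reaction begins with H3(1-25) peptide (75uM) and acetyl-CoA (70uM). Thiol-reactive ThioGlo1 reports CoA release over 20 min at room temperature.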
IMPase Li cell = membrane-permeable IMPase blocker, potentiated with lithium | CHO-M1 cells, IP1 TR-FRET (IP-One), carbachol + lithium | Potency, µM (titrated, usually from 59.4 µM), most hits filed as inhibitors | 210,000 compounds, 0.35% hits | AID 1457;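 further: IP1 builds up when IMPase is blocked and the TR-FRET signal falls; nearly all actives have a fitted effect of over 50% in size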
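CHO-M1, 2000 cells/well, 16–30 h culture; cpd + low Li+, 30 min 37C; lysis with d2-IP1/Eu-anti-IP1 Ab, 10 min RT; TR-FRET 665/620 ratio and 620 channel; AC50 via Hill.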
NPSR antagonist = antagonists of human neuropeptide S receptor cAMP signaling; Q6W5P4; 220,000 compounds, 1% hits; AID 1461; Potency, µM (series often up to 38.3 µM), hits mostly inhibitors; CHO-NPSR cells, cAMP TR-FRET, antagonist mode; further: nearly all actives have a fitted effect of over 50% in size
JMJD2E inh = JMJD2E (human) inhibition | Potency, µM (titrated, usually from 57.1 µM), hits mostly inhibitors | AID 2147 | JMJD2E catalytic domain, FDH-coupled NADH fluorescence (FDH is formaldehyde dehydrogenase) | B2RXH2 | 230,000 compounds, 1.6% hits; active means well fitted inhibition curve with a large enough effect, not every such curve was filed as active; inconclusive means small, poorly fitted or top-dose-only effect, or another doubt; inactive means no such curve, though single readings can be large or run the other way; further: nearly all actives have a fitted effect of over 50% in size
Of the large screens only hits and unclear results are named; the others gave an inactive call; ! = not active in a repeat. Unless noted, the call rests on the fitted dose curve; in most records, active means well fitted curve in the direction sought with a large enough effect; inconclusive means small, poorly fitted or top-dose-only effect, or another doubt; inactive means no such curve, though single readings can be large; an effect the other way counts as inactive or inconclusive.

O=C(CSC1=NCCS1)Nc1nc2c(s1)CCCC2	Sfp inh 56µM, KAT2A inh inconclusive
COc1ccc(N2CCN(C(=O)c3ccc(-c4nc(COc5ccccc5)c(C)o4)cc3)CC2)cc1	none (no result: Sfp inh, IMPase Li cell, NPSR antagonist, JMJD2E inh)
COc1ccc(OC)c(C(=O)N/N=C/c2ccccn2)c1	none (no result: Epigenetic derep, IMPase Li cell, NPSR antagonist, JMJD2E inh)
COc1ccc(NC(=O)C(C)(C)Oc2ccc(Cl)cc2)cn1	none (no result: Epigenetic derep, Sfp inh, IMPase Li cell, NPSR antagonist, JMJD2E inh)
COc1ccc(C2/C=C\CN(C(=O)CC(C)(C)C)C(C)C(=O)N2Cc2ccc(F)cc2)cc1 (stereo unspecified)	none (no result: Epigenetic derep, KAT2A inh, IMPase Li cell, NPSR antagonist, JMJD2E inh)
c1ccc(-c2ccc(-c3nccc4ccccc34)[nH]2)cc1	Sfp inh 50.1µM, NPSR antagonist inconclusive, JMJD2E inh inconclusive (no result: IMPase Li cell)
O=C1CN(C(=S)Nc2ccccc2Cl)CCN1	Sfp inh 44.7µM
COc1ccc2c(c1)Cc1sc(NC(C)=O)nc1-2	Sfp inh 20µM
Cc1ccc(C(=O)NC(=S)NCc2ccco2)cc1	none
COC/C=C/C1=CC2=CC(=O)C(C)(OC(=O)c3cnc4ccccc4n3)C(=O)C2=CN1CCCCO (stereo unspecified)	JMJD2E inh 8.9µM!
COc1cccc(/C(O)=C/c2nc3ccc(C(=O)NCCc4ccc(Cl)cc4)cc3[nH]c2=O)c1	Epigenetic derep 7.94µM, JMJD2E inh inconclusive
O=C(/C=C/c1ccc(F)cc1)Nc1nc2n(n1)C(c1ccc(Cl)cc1)C=C(c1ccccc1)N2 (stereo unspecified)	none (no result: Sfp inh, IMPase Li cell, NPSR antagonist, JMJD2E inh)
O=C(Nc1ccc(S(=O)(=O)Nc2nccs2)cc1)c1cc(-c2ccccc2)nc2ccccc12	none
CCCN1C(=O)/C(=c2\sc3nc(=O)c(Cc4ccc(C)cc4)nn3c2=O)c2ccccc21	Sfp inh 20µM
Cc1ccc(-c2cc(C(=O)Nc3ccc(S(=O)(=O)Nc4nccs4)cc3)c3ccccc3n2)c(C)c1	Sfp inh 20µM (no result: IMPase Li cell)
COc1ccc(-c2csc(/C(C#N)=C/Nc3ccc4c(c3)OCCO4)n2)cc1	Epigenetic derep 10µM
c1ccc(-c2nc(-c3ccccn3)no2)cc1	none
O=C(Cc1ccc(F)cc1)N/N=C/c1ccccn1	Sfp inh 56.2µM
NC(=O)CN1C(=O)/C(=c2\sc3nc(=O)c(Cc4ccccc4)nn3c2=O)c2ccccc21	Sfp inh 11µM (no result: IMPase Li cell)
CCCCN1C(=O)/C(=C2\SC(N3CCOCC3)=NC2=O)c2ccccc21	none (no result: Epigenetic derep, IMPase Li cell, NPSR antagonist, JMJD2E inh)
O=C1c2ccccc2NC(c2cccc(O)c2)N1O (stereo unspecified)	none (no result: Epigenetic derep, IMPase Li cell, NPSR antagonist, JMJD2E inh)
COc1ccc(Oc2nc(SC)nc3ccccc23)cc1	IMPase Li cell 10µM
CCN(CC)c1ccc(NC(=O)COc2ccccc2C)cc1S(=O)(=O)Nc1ccccc1OC	Sfp inh 20µM
CC(=O)Nc1ccc(NC(=O)C(Cc2ccccc2)N2Cc3ccccc3C2=O)cc1 (stereo unspecified)	none (no result: Sfp inh, IMPase Li cell, NPSR antagonist, JMJD2E inh)
CC(C)C[C@H](NC(=O)[C@H](CO)NC(=O)[C@@H]1CCCN1C(=O)[C@H](Cc1ccc(O)cc1)NC(=O)[C@H](CC(C)C)NC(=O)[C@H](CC(C)C)NC(=O)[C@@H]1CCCN1C(=O)[C@@H](NC(=O)[C@H](CO)NC(=O)[C@H](CO)NC(=O)[C@H](CO)NC(=O)[C@H](CO)NC(=O)[C@@H]1CCCN1C(=O)[C@@H](NC(=O)[C@@H](N)CO)C(C)C)[C@@H](C)O)C(=O)N[C@@H](C)C(=O)N[C@@H](CC(C)C)C(=O)N1CCC[C@H]1C(=O)N[C@@H](C)C(=O)N1CCC[C@H]1C(=O)O	none (no result: Epigenetic derep, IMPase Li cell, NPSR antagonist, JMJD2E inh)
CCCCNc1cc(C)nc(NCc2ccccc2)n1	none
O=c1oc2cc([N+](=O)[O-])ccc2nc1/C=C(O)/C=C/c1ccccc1	Sfp inh 50µM (no result: IMPase Li cell)
Oc1ccccc1/C=N/NC(=S)NC1CC2C=CC1C2 (stereo unspecified)	JMJD2E inh 25.1µM (no result: IMPase Li cell)
N#C/C(=C(/O)c1ccc(-c2cccc([N+](=O)[O-])c2)o1)c1nc2ccccc2s1	Sfp inh 35µM, KAT2A inh inconclusive
COc1ccc(C(=O)N/N=C/c2sc(N3CCOCC3)nc2-c2ccccc2)cc1OC	JMJD2E inh inconclusive
CCC(=O)N1C2=C(c3ccccc3[C@@H]1CC(=O)Nc1ccc3ccccc3c1)[C@@H]1C(=O)N(c3ccccc3)C(=O)[C@@H]1[C@H](C)C2	none (no result: Epigenetic derep, KAT2A inh, NPSR antagonist)
COc1ccc(NC(=O)CSc2nc(N)c(C#N)cc2C#N)cc1	NPSR antagonist inconclusive
Fc1ccc(-c2ccnc(=S)[nH]2)cc1	Sfp inh 20µM, KAT2A inh inconclusive
